Experimental data from PubChem BioAssay.
Calls of active or inactive are those of the source. Unless noted, no rule for the calls is given here.

Key:
[1] = test system: Wnt5a (protein binding on small-molecule microarray); experiment: small molecules binding Wnt5a protein – biophysical, small-molecule microarray, 635/667 nm fluorescence, primary screen (AID 1142); details: 635 nm fluorescence, higher = more signal;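 also: fluorescence read at 667 nm with signal to noise per printed feature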
[2] = ATP-based viability of Huh7 replicon cells – cell-based, CellTiter-Glo luminescence, basal, 48 h, cytotoxicity control for HCV replication inhibitor project, primary screen (AID 1143); details: higher = more signal, called active from +8 up or from −8 down;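 also: Huh7 hepatoma cells carrying a hepatitis C replication reporter with no stimulus; test concentration not given here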
[3] = Pseudomonas biofilm growth suppression – PAO1 strain, BacTiter-Glo luminescence, LB-PBS, primary screen (AID 1144); details: P. aeruginosa PAO1 biofilm, 12 h, higher = more signal
[4] = basal CRE-LacZ reporter activity in PC12 – cell-based, unstimulated, primary screen (AID 1145); details: no forskolin, luminescence, 4.5 h, higher = more signal, called active from +8 up or from −8 down
[5] = forskolin-driven CRE-LacZ activity in PC12 – cell-based, CRE-LacZ reporter, forskolin-stimulated, primary screen (AID 1146); details: luminescence, 4.5 h, higher = more signal, called active from +8 up or from −8 down;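 also: PC12 cells with 6xCRE LacZ reporter stimulated by forskolin 10 µM; beta-galactosidase reporter signal reflecting CREB driven transcription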
[6] = target: Streptavidin (Streptomyces avidinii) (UniProt P22629); experiment: compounds binding control protein streptavidin – biophysical, small-molecule microarray, 635/667 nm fluorescence, artefact control for SMM compound annotation, primary screen (AID 1147); details: higher = more signal;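 also: signal reflects streptavidin binding to arrayed compounds as a control protein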
Sequence of Streptavidin (Streptomyces avidinii) (P22629 whole entry, looked up): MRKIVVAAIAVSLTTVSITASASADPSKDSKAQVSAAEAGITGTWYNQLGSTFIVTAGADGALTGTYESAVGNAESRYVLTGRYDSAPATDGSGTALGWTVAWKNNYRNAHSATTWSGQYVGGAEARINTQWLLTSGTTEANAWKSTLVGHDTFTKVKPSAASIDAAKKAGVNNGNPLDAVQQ

[7] = probe aInhba binding on compound microarray – biochemical, small-molecule microarray, 635/667 nm fluorescence, primary screen (AID 1148); details: higher = more signal;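 also: score merges 667nm spot fluorescence with signal-to-noise for antibody binding to printed compounds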
Torsin-1A (Homo sapiens) [8] = target: Torsin-1A (Homo sapiens) (UniProt O14656); experiment: TOR1A wild-type binding on microarray – cell lysate, small-molecule microarray, lysate, 635/667 nm, primary screen (AID 1149); details: COS7 hTOR1A-WT lysate, 635 nm fluorescence, higher = more signal
Sequence of Torsin-1A (Homo sapiens) (O14656 whole entry, looked up): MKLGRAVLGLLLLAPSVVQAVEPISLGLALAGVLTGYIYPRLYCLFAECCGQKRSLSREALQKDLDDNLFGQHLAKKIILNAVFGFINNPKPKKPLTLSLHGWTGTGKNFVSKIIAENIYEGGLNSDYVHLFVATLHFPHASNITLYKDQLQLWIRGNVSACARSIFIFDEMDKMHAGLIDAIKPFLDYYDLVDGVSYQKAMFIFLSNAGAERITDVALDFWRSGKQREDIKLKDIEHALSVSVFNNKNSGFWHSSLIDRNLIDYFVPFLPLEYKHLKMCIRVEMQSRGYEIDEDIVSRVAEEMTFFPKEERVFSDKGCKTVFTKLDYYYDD

Torsin-1A (Homo sapiens) [9] = target: Torsin-1A (Homo sapiens) (UniProt O14656); experiment: torsin A mutant lysate binding on microarrays – cell lysate, small-molecule microarray, COS7 lysate, 635/667 nm fluorescence, primary screen (AID 1150); details: COS7 hTOR1A mutant lysate, 635 nm fluorescence, higher = more signal;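 also: score pools 667 nm emission and signal to noise measuring lysate protein binding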
[10] = test system: Sonic hedgehog protein (Shh); experiment: Sonic hedgehog microarray binding compounds – biochemical, small-molecule microarray, 635/667 nm fluorescence, primary screen (AID 1151); details: 635 nm fluorescence, higher = more signal;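 also: Shh protein binding to compounds spotted on small-molecule microarray slides; score combines spot fluorescence intensity with signal-to-noise across triplicate slides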
[11] = optical density shifts of acrAB sulA E. coli – strain DRC41, OD650, 48 h, E. coli filamentation inducer project, primary screen (AID 1152); details: higher = more signal, called active from +8 up or from −8 down;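 also: E. coli MC1000 strain DRC41 lacking acrAB efflux pump and sulA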
[12] = probe aLefty1 binding on compound microarray – biochemical, small-molecule microarray, 635/667 nm fluorescence, primary screen (AID 1153); details: higher = more signal;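 also: score merges spot fluorescence with signal-to-noise ratio from the scanned slide images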
[13] = plasmodial surface anion channel blockers, osmotic lysis – cell-based, P. falciparum Indochina, OD700, 1 h, primary screen (AID 1154); details: P. falciparum Indochina infected RBC osmotic lysis, higher = more signal, called active from +8 up or from −8 down
[14] = plasmodial surface anion channel blockers, osmotic lysis – cell-based, P. falciparum Indochina, OD700, 2 h, primary screen (AID 1155);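 also: lysis reports solute entry through the parasite surface anion channel PSAC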; details: P. falciparum Indochina infected erythrocytes, higher = more signal, called active from +8 up or from −8 down
[15] = changes in parasitized red cell lysis, either direction – P. falciparum Indochina, OD700, 3 h, PSAC antagonist project, primary screen (AID 1156); details: P. falciparum-infected erythrocytes, osmotic lysis, higher = more signal, called active from +8 up or from −8 down
[16] = plasmodial surface anion channel blockers, osmotic lysis – cell-based, P. falciparum Indochina, OD700, 18 h, primary screen (AID 1157); details: P. falciparum Indochina infected erythrocytes, osmotic lysis OD700, 18 h; higher = more signal, called active from +8 up or from −8 down
[17] = S6 kinase pathway phospho-S6 level changes – cell-based, A549, cytoblot, luminescence, serum-stimulated, primary screen (AID 1158); details: 5 h, higher = more signal;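 also: serum-stimulated A549 lung adenocarcinoma cells; signal is phosphorylated S6 detected by cytoblot immunostaining with HRP secondary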
[18] = target: NADPH oxidase 2 (Homo sapiens) (UniProt P04839); experiment: compounds shifting NOX2 Amplex Red fluorescence – cell-based, HEK293-NOX2, PMA-stimulated, NOX inhibitor project, primary screen (AID 1159); details: 45 min, higher = more signal, called active from +8 up or from −8 down; also: test concentration not given here
Sequence of NADPH oxidase 2 (Homo sapiens) (P04839 whole entry, looked up): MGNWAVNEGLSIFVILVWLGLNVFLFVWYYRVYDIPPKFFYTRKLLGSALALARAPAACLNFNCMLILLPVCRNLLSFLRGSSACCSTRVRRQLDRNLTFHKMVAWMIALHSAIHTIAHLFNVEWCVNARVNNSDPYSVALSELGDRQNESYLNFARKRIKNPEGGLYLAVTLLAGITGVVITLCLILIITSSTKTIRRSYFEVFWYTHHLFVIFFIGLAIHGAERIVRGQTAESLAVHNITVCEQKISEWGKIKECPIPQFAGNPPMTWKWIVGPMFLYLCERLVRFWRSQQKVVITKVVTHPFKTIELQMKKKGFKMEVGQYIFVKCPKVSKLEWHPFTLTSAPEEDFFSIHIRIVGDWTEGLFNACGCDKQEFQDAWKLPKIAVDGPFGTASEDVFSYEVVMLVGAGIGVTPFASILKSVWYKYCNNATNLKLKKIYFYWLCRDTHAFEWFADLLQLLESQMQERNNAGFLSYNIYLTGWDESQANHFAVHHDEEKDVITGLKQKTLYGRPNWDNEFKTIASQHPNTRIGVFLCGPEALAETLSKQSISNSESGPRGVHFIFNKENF

[19] = target: NADPH oxidase 4 (Homo sapiens) (UniProt Q9NPH5); experiment: compounds shifting NOX4 Amplex Red fluorescence – cell-based, HEK293-NOX4, tetracycline-induced, NOX inhibitor project, primary screen (AID 1160); details: HEK293-NOX4, Amplex Red H2O2 fluorescence, 45 min; higher = more signal, called active from +8 up or from −8 down
Sequence of NADPH oxidase 4 (Homo sapiens) (Q9NPH5 whole entry, looked up): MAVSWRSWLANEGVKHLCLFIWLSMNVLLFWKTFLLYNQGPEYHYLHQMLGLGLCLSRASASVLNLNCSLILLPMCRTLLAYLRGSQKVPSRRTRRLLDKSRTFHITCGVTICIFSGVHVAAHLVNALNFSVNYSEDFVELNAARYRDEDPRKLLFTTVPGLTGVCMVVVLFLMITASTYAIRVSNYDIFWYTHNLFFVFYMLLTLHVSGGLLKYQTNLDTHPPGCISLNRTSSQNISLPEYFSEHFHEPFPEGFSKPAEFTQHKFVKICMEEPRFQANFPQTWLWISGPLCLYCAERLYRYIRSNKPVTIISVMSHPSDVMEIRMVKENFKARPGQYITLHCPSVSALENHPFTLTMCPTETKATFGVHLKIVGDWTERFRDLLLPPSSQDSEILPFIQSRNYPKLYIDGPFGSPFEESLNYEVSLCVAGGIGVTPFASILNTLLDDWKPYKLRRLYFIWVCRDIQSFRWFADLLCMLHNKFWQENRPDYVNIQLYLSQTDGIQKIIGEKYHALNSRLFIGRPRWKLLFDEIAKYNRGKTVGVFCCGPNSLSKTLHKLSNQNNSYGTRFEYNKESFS

[20] = target: NADPH oxidase 5 (Homo sapiens) (UniProt Q96PH1); experiment: compounds shifting NOX5 Amplex Red fluorescence – cell-based, HEK293-NOX5, NOX inhibitor project, primary screen (AID 1161); details: HEK293-NOX5, ionomycin, 45 min, higher = more signal
Sequence of NADPH oxidase 5 (Homo sapiens) (Q96PH1 whole entry, looked up): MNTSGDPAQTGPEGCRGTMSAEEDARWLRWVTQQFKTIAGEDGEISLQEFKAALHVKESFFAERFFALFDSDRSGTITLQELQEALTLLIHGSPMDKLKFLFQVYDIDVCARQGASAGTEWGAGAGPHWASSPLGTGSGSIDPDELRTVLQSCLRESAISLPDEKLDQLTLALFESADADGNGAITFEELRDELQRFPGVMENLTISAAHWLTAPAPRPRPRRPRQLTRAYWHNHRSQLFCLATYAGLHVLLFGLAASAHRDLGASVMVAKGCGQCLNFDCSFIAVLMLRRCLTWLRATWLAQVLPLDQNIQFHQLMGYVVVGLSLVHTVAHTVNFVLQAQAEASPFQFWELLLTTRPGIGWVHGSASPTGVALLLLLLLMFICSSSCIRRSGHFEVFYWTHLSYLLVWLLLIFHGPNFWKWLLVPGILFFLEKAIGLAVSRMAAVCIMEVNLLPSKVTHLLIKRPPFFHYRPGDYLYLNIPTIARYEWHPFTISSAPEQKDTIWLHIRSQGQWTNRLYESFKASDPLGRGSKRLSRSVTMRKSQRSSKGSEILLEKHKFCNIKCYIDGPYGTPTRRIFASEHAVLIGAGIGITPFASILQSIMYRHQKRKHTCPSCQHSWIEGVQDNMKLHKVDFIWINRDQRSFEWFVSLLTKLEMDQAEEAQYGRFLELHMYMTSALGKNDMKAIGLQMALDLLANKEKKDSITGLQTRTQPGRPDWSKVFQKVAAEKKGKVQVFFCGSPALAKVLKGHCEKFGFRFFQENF

SMILES	composite z-score [1]	z-score [2]	z-score [3]	z-score [4]	z-score [5]	composite z-score [6]	composite z-score [7]	composite z-score (Torsin-1A (Homo sapiens) [8])	composite z-score (Torsin-1A (Homo sapiens) [9])	composite z-score [10]	z-score [11]	composite z-score [12]	z-score [13]	z-score [14]	z-score [15]	z-score [16]	z-score [17]	z-score [18]	z-score [19]	z-score [20]
CO[C@@H]1COC(=O)CC=C[C@@H](C)[C@@H]2C=C[C@@H](O)[C@@H](COC(=O)CC=C[C@H]1C)O2	-0.141	-0.972 (inactive)	-0.492 (inactive)	0.343 (inactive)	0.427 (inactive)	-0.0469	-0.21	0.666	0.244	2.18	0.301 (inactive)	-0.012	0.118 (inactive)	-1.35 (inactive)	-1.66 (inactive)	-1.73 (inactive)	0.805	-0.0926 (inactive)	0.492 (inactive)	0.957
CN1C(=O)[C@@]2(CCC(=O)OC(C)(C)C)N=C(c3ccc(OCCCO)cc3)O[C@H]2c2ccccc21	0.0942	-4.68 (inactive)	-1.73 (inactive)	0.652 (inactive)	-1.92 (inactive)	-0.235	0.0649	-0.132	0.43	1.5	1.02 (inactive)	0.0959	30.8 (active)	26.6 (active)	1.7 (inactive)	1.11 (inactive)	1.09	-2.05 (inactive)	0.112 (inactive)	-1.43
COCCCNC(=O)[C@@]1(CCS(=O)(=O)c2ccccc2)N=C(c2ccc(OCCCO)cc2)O[C@H]1c1ccccc1	0.68	-1.7 (inactive)	-0.701 (inactive)	0.951 (inactive)	0.353 (inactive)	0.188	0.38	1.45	2.73	-0.766	2.46 (inactive)	0.812	28.5 (active)	21 (active)	1.08 (inactive)	1.55 (inactive)	0.326	3.58 (inactive)	1.71 (inactive)	-0.339
COc1cccc([C@H]2Oc3ccc(OC)cc3C(=NOC(C)CN3CCCc4nc(C)c(C)cc43)[C@@H]2O)c1 (stereo not given in full)	0.35	-0.252 (inactive)	1.28 (inactive)	2.71 (inactive)	-0.0145 (inactive)	-0.504	0.0442	0.433	0.27	0.478	-0.304 (inactive)	0.0809	2.47 (inactive)	0.542 (inactive)	0.714 (inactive)	0.465 (inactive)	-0.912	-1.12 (inactive)	-0.807 (inactive)	1.57
CC1(C)OCC(C(O)C2=CCCCC2=O)CO1 (stereo not given)	0.24	0.956 (inactive)	-0.432 (inactive)	-0.431 (inactive)	0.476 (inactive)	0.412	-0.133	0.429	0.803	1.5	-3.47 (inactive)	0.138	0.0704 (inactive)	0.137 (inactive)	0.864 (inactive)	0.348 (inactive)	0.315	0.362 (inactive)	-0.247 (inactive)	1.07
COCC1=C2[C@@H](CCc3ccccc3)OB(O)C[C@@H]2n2c(=O)n(-c3ccccc3)c(=O)n2C1	0.102	-0.405 (inactive)	0.523 (inactive)	2.22 (inactive)	-0.714 (inactive)	-0.324	-0.082	-0.0531	-0.066	0.966	-0.144 (inactive)	-0.0816	1.88 (inactive)	-0.256 (inactive)	-0.698 (inactive)	-0.235 (inactive)	0.214	-0.421 (inactive)	-2.2 (inactive)	-1.48
COC(=O)[C@@]1(Cc2ccccc2)[C@H]2c3cc(C(=O)N4CCCC4)n(Cc4ccccn4)c3C[C@H]2CN1C(=O)c1ccccc1	1.25	-1.5 (inactive)	-1.42 (inactive)	0.201 (inactive)	1.06 (inactive)	1.02	0.74	0.671	1.91	-0.369	-1.04 (inactive)	1.27	2.24 (inactive)	0.278 (inactive)	2.27 (inactive)	1.03 (inactive)	0.741	0.401 (inactive)	-1.83 (inactive)	-3.72
C=CCOC(=O)[C@H]1[C@@H]2C(=O)O[C@@H](c3ccccc3)[C@@H](c3ccccc3)N2[C@@H](c2ccc(OCCOC(=O)[C@H]3C[C@H]4C(=O)N[C@@H](Cc5ccccc5)C(=O)N4[C@H]3c3ccc(O)cc3)cc2)[C@]12C(=O)Nc1ccccc12	0.354	-0.155 (inactive)	-0.0202 (inactive)	0.285 (inactive)	-0.231 (inactive)	-0.261	-0.171	0.419	0.278	1.92	0.561 (inactive)	-0.263	2.5 (inactive)	1.2 (inactive)	-4 (inactive)	0.988 (inactive)	0.338	1.83 (inactive)	0.898 (inactive)	1.44
CCN1C(=O)[C@H]2[C@H]3[C@H](O)[C@H](O)CC(=NOCC=C(C)CCC=C(C)C)[C@H]3CC[C@H]2C1=O	0.249	-0.327 (inactive)	-0.805 (inactive)	-0.0223 (inactive)	-0.323 (inactive)	-0.298	-0.0471	0.896	0.43	1.77	0.376 (inactive)	-0.0518	0.955 (inactive)	-0.506 (inactive)	-0.527 (inactive)	-0.163 (inactive)	-0.0053	-0.516 (inactive)	0.301 (inactive)	-1.52
CN1C(=O)C2C(C1=O)C1C=C(CCCO)C2C(c2ccc(CN3CCCC3)cc2)N1C (stereo not given)	-0.205	-0.202 (inactive)	0.675 (inactive)	-0.0743 (inactive)	-0.436 (inactive)	-0.383	-0.157	0.33	-0.287	0.207	-0.204 (inactive)	0.0811	1.51 (inactive)	0.621 (inactive)	0.914 (inactive)	0.378 (inactive)	0.318	-2.14 (inactive)	-1.25 (inactive)	-0.91
CCOC(=O)NN=C1C[C@@H](O)[C@@H](O)[C@@H]2[C@@H]3C(=O)N(C[C@@H]4CCCO4)C(=O)[C@@H]3CC[C@@H]12	-0.0127	0.0688 (inactive)	0.139 (inactive)	-0.658 (inactive)	0.75 (inactive)	0.293	-0.0933	0.298	0.76	0.111	1.2 (inactive)	-0.245	0.564 (inactive)	-0.243 (inactive)	0.406 (inactive)	-0.0631 (inactive)	-0.0861	-0.543 (inactive)	0.111 (inactive)	0.354
CC(C)(C)OC(=O)CC[C@]1(C(=O)NCc2ccccc2)N=C(c2ccc(OCCCO)cc2)O[C@H]1c1ccccc1	1.01	-3.16 (inactive)	-1.77 (inactive)	0.699 (inactive)	-1.23 (inactive)	1.58	0.347	0.712	1.11	-0.349	0.185 (inactive)	1.18	14.6 (active)	1.79 (inactive)	1.14 (inactive)	0.887 (inactive)	-0.009	-2.22 (inactive)	-0.583 (inactive)	-1.81
COC(=O)[C@@]1(Cc2ccc(F)cc2)[C@@H]2C(=CC(=O)[C@H]2CC(=O)C(=O)N(C)C)CN1C(=O)c1ccccc1	0.392	-3.59 (inactive)	0.504 (inactive)	-0.179 (inactive)	-0.196 (inactive)	1.7	0.38	-0.441	0.283	-0.367	-0.975 (inactive)	0.589	3.38 (inactive)	1.81 (inactive)	-0.25 (inactive)	1.45 (inactive)	0.172	0.507 (inactive)	1.3 (inactive)	-0.494
CC(C)=CCCC(C)=CCON=C1[C@H]2CCn3c(=O)n(Cc4cc5c(cc4Cl)OCO5)c(=O)n3[C@H]2[C@H](O)[C@@H]2O[C@H]12	0.0888	0.148 (inactive)	0.138 (inactive)	0.336 (inactive)	0.392 (inactive)	0.813	-0.128	1.62	0.718	0.563	-0.939 (inactive)	-0.0559	1.34 (inactive)	0.722 (inactive)	0.555 (inactive)	0.38 (inactive)	0.181	0.594 (inactive)	-1.12 (inactive)	-0.711
CS(=O)(=O)CCOC(=O)C1=CC(CCCO)=CC(c2cccs2)N(Cc2cccc(OC(F)(F)F)c2)C=C1C(=O)OCCS(C)(=O)=O (stereo not given)	0.141	-3.11 (inactive)	0.957 (inactive)	4.08 (inactive)	0.706 (inactive)	1.25	0.245	0.972	0.88	0.37	-0.697 (inactive)	0.217	6.83 (inactive)	1.56 (inactive)	0.813 (inactive)	0.969 (inactive)	-0.0175	-0.895 (inactive)	-1.15 (inactive)	-2.09
